The values below come from paper PMC5540273 (PLoS ONE, 2017).

The structures appear in SMILES notation.
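Note: kd values determined as follow-up on hits from a single-replicate KINOMEscan panel screen.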

One assay has as its system EPHB6.
By Kd is commonly meant the constant that tells how readily two partners part at equilibrium. `CCc1nc(-c2cccc(C)c2)c(-c2ccnc(NC(=O)c3ccccc3)c2)s1` returned a Kd of 7600 nM. This counts as single-digit micromolar.

Consider `O=C(Nc1n[nH]c2nc(-c3ccco3)c(Br)cc12)c1ccc(CN2CCCC2)cc1.O=C(O)[C@H](O)[C@@H](O)C(=O)O` [SB-742352], for which binding was put at a Kd of 160 nM.

As for `Cl.Cn1ccc(-c2cccc(Nc3ccnc4cc(-c5nccs5)ccc34)c2)n1` [GW525701], the affinity, expressed as Kd, was 82 nM. Same read-out and setting: the same measure for `CCc1nc(-c2cccc(N(C)S(=O)(=O)c3ccccc3)c2)c(-c2ccnc(Nc3ccc(N4CCN(C(C)=O)CC4)nc3)n2)s1` [GSK1645895]: 24 nM.

The test system of the next assay is ERBB2.
Take `COc1cc2ncnc(Nc3ccc(OCc4ccccc4Br)c(Cl)c3)c2cc1OC.Cl` [GI261590]: the Kd stood at 17 nM. On the same count and under the same terms, the same measure for `Fc1cccc(COc2ccc(Nc3ncnc4cc[nH]c34)cc2Cl)c1`: 2.2 nM; for `Fc1cccc(COc2ccc(Nc3ncnc4sc(-c5ccc[nH]5)cc34)cc2Cl)c1` [GW707818]: 100 nM.

`Clc1cc(Nc2ncnc3cc[nH]c23)ccc1OCc1ccccn1` showed a Kd of 9 nM. Same read-out and setting: the same measure for `Cl.c1ccc(Cn2ncc3cc(Nc4ncnc5ccccc45)ccc32)cc1` [GW273749]: 11 nM.

As to `Cn1ccc2ncnc(Nc3ccc(Oc4cccc(Cl)c4)c(Cl)c3)c21`, the Kd came to 1.2 nM. Turning to `OCCOCCn1ccc2ncnc(Nc3ccc(Oc4cccc(Cl)c4)c(Cl)c3)c21`, the affinity, expressed as Kd, was 2.9 nM. On the same count and under the same terms, the value for `Cl.Fc1ccccc1COc1ccc(Nc2ncnc3ccc(-c4nnc(C(F)(F)F)o4)cc23)cc1Cl` [GW424170] was 110 nM. Same read-out and setting: the same measure for `Oc1ccc2ncnc(Nc3ccc(OCc4ccccc4)cc3)c2c1` [GI262866]: 27 nM; for `CS(=O)(=O)CCNCc1ccc(-c2ccc3ncnc(Nc4ccc(OCc5ccccc5)c(Cl)c4)c3c2)o1.Cl` [GW574783]: 2.8 nM; for `Cl.c1ccc(Cn2ccc3cc(Nc4ncnc5ccccc45)ccc32)cc1` [GW275568]: 14 nM. On the same count and under the same terms, the same measure for `Cl.O=S(=O)(c1cccc(F)c1)c1ccc(Nc2ncnc3cc(Br)sc23)cc1Cl` [GSK306886]: 95 nM; for `Fc1cccc(COc2ccc(Nc3ncnc4nn5ccccc5c34)cc2Cl)c1` [GW689066]: 24 nM; for `O=C(CCO)NCCn1ccc2ncnc(Nc3ccc(Oc4cccc(C(F)(F)F)c4)c(Cl)c3)c21`: 0.88 nM.

`CS(=O)(=O)CCNCc1nc(-c2ccc3ncnc(Nc4ccc(OCc5cccc(F)c5)c(Cl)c4)c3c2)cs1.Cl` [GW583340] registered a Kd of 5.9 nM.
